Among the test systems are T-47D breast; BT-549 breast; MDA-MB-435 melanoma; SW-620 colon; MCF7 breast; HCT-116 colon; HCC-2998 colon; KM12 colon.
Holding throughout (experiment): NCI-60 one-dose screen, 48 h (100 = growth as untreated, 0 = no growth, -100 = all killed)
Holding throughout (details): 10 µM unless noted

The panel holds about 83,000 compounds, 20% with a hit somewhere; the sample as a whole holds those more often.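 Values shown are percent growth following 48 h exposure of cells in 96-well plates to a single concentration of compound; below 10 was considered active.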 Unmarked numbers belong to inactive results. Active and inactive are the calls of the source.

In the case of `NC(=O)c1ccc[n+](Cc2ccc(Cl)cc2Cl)c1`, the growth is 85.3% in the experiment with T-47D breast; 76% in the experiment with BT-549 breast; 107% in the experiment on MDA-MB-435 melanoma; 103% in the experiment on SW-620 colon; 95.7% with MCF7 breast; 80% in the experiment on HCT-116 colon. Besides, the figures for the growth in the experiment with HCC-2998 colon and in the experiment with KM12 colon were 93.3% and 101%, respectively.

Take `O=[N+]([O-])c1ccc(N2c3ccncc3Sc3ccncc32)cc1`: the growth is 97.4% in the experiment with T-47D breast; 114% in the experiment on BT-549 breast; 112% in the experiment on MDA-MB-435 melanoma; 103% in the experiment with SW-620 colon; 101% in the experiment on MCF7 breast; 91.6% in the experiment with HCT-116 colon. Also, the growth in the experiment with HCC-2998 colon is 110%; with KM12 colon it was 93.5%.

Turning to `COc1cc(/C=C/C(=O)N2CCN(C(=O)c3cc(OC)c(OC)c(OC)c3)CC2)ccc1OCCCN1C(=O)c2cccc3cccc(c23)C1=O`, the growth with T-47D breast was 61.9%; with BT-549 breast it was 108%; in the experiment with MDA-MB-435 melanoma, 95.6%; with SW-620 colon, 100%; in the experiment on MCF7 breast it was 90.4%; in the experiment with HCT-116 colon, 81.4%. The growth in the experiment with HCC-2998 colon is 99.7%; in the experiment with KM12 colon, 79.6%.

On to `O=c1ssc(Cl)c1-c1ccccc1`, for which the growth with T-47D breast is 95.7%; in the experiment on BT-549 breast it was 114%; in the experiment on MDA-MB-435 melanoma, 98.4%; in the experiment on SW-620 colon it was 95.2%; in the experiment on MCF7 breast, 89.3%; in the experiment with HCT-116 colon, 93.5%. The growth in the experiment on HCC-2998 colon was 104%; in the experiment on KM12 colon, 113%.

Regarding `O=C(CCCCCCN1CC(=O)N2[C@@H](c3ccccc3Cl)c3[nH]c4ccccc4c3C[C@H]2C1=O)NO`, the growth in the experiment on T-47D breast is 28.3%; with BT-549 breast, 76.8%; with MDA-MB-435 melanoma, 59.3%; in the experiment with SW-620 colon, 49.1%; in the experiment with MCF7 breast, 44%; with HCT-116 colon it was 34.2%. The growth was 69.6% in the experiment on HCC-2998 colon and 74.8% with KM12 colon.

Regarding `CCOC(=O)c1c2ncccc2n2c(=O)n(-c3ccccc3C)nnc12`, the growth in the experiment with T-47D breast is 89.9%; in the experiment with BT-549 breast, 104%; in the experiment on MDA-MB-435 melanoma, 116%; in the experiment on SW-620 colon, 117%; in the experiment with MCF7 breast it was 77.5%; in the experiment with HCT-116 colon, 92.6%. Besides, the growth with HCC-2998 colon was 106%; with KM12 colon, 119%.

As for `c1ccc(-c2nc([P+](c3ccccc3)(c3ccccc3)c3ccccc3)c(N3CCOCC3)o2)cc1`, the growth with T-47D breast was -3.03% (active); with BT-549 breast it was -5.41% (active); in the experiment on MDA-MB-435 melanoma, -1.04% (active); in the experiment with SW-620 colon, 14.4%; in the experiment with MCF7 breast, 2.94% (active); with HCT-116 colon it was 2.08% (active). Further, the growth with HCC-2998 colon was 26.5%; in the experiment on KM12 colon it was -1.22% (active).

As for `COc1cc(N=Nc2cc(Cc3ccc(N(C)C)cc3)c(N)cc2N(C)C)c2ncccc2c1`, the growth in the experiment on T-47D breast was -12.1% (active); in the experiment with BT-549 breast, 29.6%; in the experiment on MDA-MB-435 melanoma, 18.7%; in the experiment on SW-620 colon it was -33.7% (active); in the experiment on MCF7 breast it was -1.6% (active); in the experiment with HCT-116 colon, -23.7% (active). Moreover, the growth in the experiment with HCC-2998 colon was 26.1%; in the experiment with KM12 colon, -11.4% (active).

In the case of `COc1ccc2[nH]c(O)c(/C=c3/cc4c(c(-c5cc(OC)c(OC)c(OC)c5)n3)=Nc3ccccc3-4)c2c1`, the growth in the experiment with T-47D breast is 78.7%; in the experiment on BT-549 breast, 69.5%; with MDA-MB-435 melanoma, 29.6%; with SW-620 colon it was 62.8%; in the experiment with MCF7 breast, 23.4%; with HCT-116 colon it was 36.8%. The growth in the experiment with HCC-2998 colon is 77.1%; in the experiment on KM12 colon, 52.5%.

For the compound `Cc1cc(NCc2cc(Nc3ccnc4cc(Cl)ccc34)ccc2F)nc(N2CCOCC2)n1`, the growth is -54.8% (active) in the experiment with T-47D breast; 75.3% in the experiment with BT-549 breast; -18.4% (active) in the experiment with MDA-MB-435 melanoma; 32.5% in the experiment with SW-620 colon; 6.18% (active) in the experiment on MCF7 breast; 2.23% (active) in the experiment on HCT-116 colon. Further, the results for the growth with HCC-2998 colon and with KM12 colon were 55.8% and 44%, respectively.

With `Cc1ccc(Cc2cnc(NC(=O)c3ccc4noc(-c5ccccc5)c4c3)s2)cc1`, the growth in the experiment with T-47D breast was 78.7%; in the experiment with BT-549 breast, 99.6%; with MDA-MB-435 melanoma, 85.8%; in the experiment with SW-620 colon it was 89.1%; in the experiment on MCF7 breast, 69.8%; with HCT-116 colon it was 86.7%. Moreover, the values for the growth in the experiment on HCC-2998 colon and with KM12 colon were 99.7% and 91.3%, respectively.

In the case of `O=Cc1c[nH]c2ccc(-c3csc4ccccc34)cc12`, the growth in the experiment with T-47D breast was 70.7%; with BT-549 breast, 38.5%; in the experiment on MDA-MB-435 melanoma it was -17.5% (active); in the experiment on SW-620 colon, 15.6%; in the experiment with MCF7 breast, 40.2%; in the experiment on HCT-116 colon, 21.2%. In addition, the growth was 13.4% in the experiment on HCC-2998 colon and 2.08% (active) with KM12 colon.

For the compound `C[C@]12CC[C@@H]3c4cc(OC(F)F)c(O)cc4CC[C@H]3[C@@H]1CC[C@@H]2OS(N)(=O)=O`, the growth in the experiment with T-47D breast was 47%; with BT-549 breast it was 67.7%; with MDA-MB-435 melanoma it was 0.824% (active); in the experiment on SW-620 colon it was 31.2%; in the experiment on MCF7 breast, 24.2%; with HCT-116 colon, 29.8%. Further, the growth is 47.5% in the experiment with HCC-2998 colon and 18.9% in the experiment with KM12 colon.

Turning to `Cc1cccc(-c2nc(N(C)c3ccc4ncsc4c3)c3ccccc3n2)n1`, the growth in the experiment on T-47D breast was 60.6%; in the experiment on BT-549 breast it was 87.1%; with MDA-MB-435 melanoma, -3.29% (active); in the experiment with SW-620 colon, 57.9%; in the experiment on MCF7 breast, 45%; with HCT-116 colon, 65.2%. For the same compound, the growth in the experiment with HCC-2998 colon is 84.2%; with KM12 colon it was 55.4%.

Values taken from PubChem BioAssay (NCI).
